Measurements taken from the supplement of paper PMC11732987, “Enantioselective OTUD7B fragment discovery through chemoproteomics screening and high-throughput optimisation” (Communications Chemistry, 2025).

Tests used:
Test in all cases: log2 ratio of Biotin-Ahx-Ub-VS probe labelling (fragment/DMSO); higher = less target engagement (more negative = stronger competition), active = hit call of the paper (q ≤ 0.05, log2 ratio ≤ -1)
Conditions in all cases: compound concentration: 200 uM; treatment time: 3 h
USP34 = USP34 (UniProt Q70CQ2)
Summary of the method: (§1)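 Global-median-normalised Spectronaut label-free quantities were compared by unpaired t-test, and values are average log2 ratios of fragment over vehicle. Only proteins with ≥2 unique peptides were used. HEK293T lysate (495 µg per sample) was treated in triplicate with fragment at 200 µM or vehicle for 3 h and then with Biotin-Ahx-Ub-VS at 0.5 µM final for 1 h. Labelled DUBs were then NeutrAvidin-enriched, digested with LysC and trypsin, and run by diaPASEF LC-MS/MS.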

USP36 = biological target: T1, USP36 (UniProt Q9P275)
T1 sequence (whole entry): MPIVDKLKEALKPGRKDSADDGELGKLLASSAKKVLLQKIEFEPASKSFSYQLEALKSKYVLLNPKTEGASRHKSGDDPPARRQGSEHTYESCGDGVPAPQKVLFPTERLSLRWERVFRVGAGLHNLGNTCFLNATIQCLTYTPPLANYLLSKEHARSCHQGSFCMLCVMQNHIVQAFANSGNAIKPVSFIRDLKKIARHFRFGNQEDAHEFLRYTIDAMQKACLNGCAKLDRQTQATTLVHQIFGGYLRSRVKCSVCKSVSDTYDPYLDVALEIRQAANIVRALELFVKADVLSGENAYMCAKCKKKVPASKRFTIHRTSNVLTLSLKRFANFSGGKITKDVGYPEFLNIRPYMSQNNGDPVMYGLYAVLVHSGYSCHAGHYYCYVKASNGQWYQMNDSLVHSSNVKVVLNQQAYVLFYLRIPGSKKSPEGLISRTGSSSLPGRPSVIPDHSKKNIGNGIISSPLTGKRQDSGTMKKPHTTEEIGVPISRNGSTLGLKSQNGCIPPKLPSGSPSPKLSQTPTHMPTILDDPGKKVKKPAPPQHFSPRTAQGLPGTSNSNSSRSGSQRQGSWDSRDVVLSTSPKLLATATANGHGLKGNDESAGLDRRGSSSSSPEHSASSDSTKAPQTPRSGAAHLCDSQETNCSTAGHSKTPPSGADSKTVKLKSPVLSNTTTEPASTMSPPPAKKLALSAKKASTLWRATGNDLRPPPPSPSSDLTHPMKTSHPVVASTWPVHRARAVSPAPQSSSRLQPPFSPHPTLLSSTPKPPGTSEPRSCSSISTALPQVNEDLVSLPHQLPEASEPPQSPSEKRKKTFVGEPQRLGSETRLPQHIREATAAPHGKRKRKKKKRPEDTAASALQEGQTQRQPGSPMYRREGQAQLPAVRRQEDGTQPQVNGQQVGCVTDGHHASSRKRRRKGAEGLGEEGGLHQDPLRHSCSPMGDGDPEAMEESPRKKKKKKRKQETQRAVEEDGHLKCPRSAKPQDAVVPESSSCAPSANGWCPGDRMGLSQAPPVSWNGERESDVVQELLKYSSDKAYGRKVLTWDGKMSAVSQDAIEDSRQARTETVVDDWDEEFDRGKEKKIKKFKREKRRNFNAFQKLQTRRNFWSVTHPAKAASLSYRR
Summary of the method: as §1

USP38 = biological target: T2, USP38 (UniProt Q8NB14)
T2 sequence (whole entry): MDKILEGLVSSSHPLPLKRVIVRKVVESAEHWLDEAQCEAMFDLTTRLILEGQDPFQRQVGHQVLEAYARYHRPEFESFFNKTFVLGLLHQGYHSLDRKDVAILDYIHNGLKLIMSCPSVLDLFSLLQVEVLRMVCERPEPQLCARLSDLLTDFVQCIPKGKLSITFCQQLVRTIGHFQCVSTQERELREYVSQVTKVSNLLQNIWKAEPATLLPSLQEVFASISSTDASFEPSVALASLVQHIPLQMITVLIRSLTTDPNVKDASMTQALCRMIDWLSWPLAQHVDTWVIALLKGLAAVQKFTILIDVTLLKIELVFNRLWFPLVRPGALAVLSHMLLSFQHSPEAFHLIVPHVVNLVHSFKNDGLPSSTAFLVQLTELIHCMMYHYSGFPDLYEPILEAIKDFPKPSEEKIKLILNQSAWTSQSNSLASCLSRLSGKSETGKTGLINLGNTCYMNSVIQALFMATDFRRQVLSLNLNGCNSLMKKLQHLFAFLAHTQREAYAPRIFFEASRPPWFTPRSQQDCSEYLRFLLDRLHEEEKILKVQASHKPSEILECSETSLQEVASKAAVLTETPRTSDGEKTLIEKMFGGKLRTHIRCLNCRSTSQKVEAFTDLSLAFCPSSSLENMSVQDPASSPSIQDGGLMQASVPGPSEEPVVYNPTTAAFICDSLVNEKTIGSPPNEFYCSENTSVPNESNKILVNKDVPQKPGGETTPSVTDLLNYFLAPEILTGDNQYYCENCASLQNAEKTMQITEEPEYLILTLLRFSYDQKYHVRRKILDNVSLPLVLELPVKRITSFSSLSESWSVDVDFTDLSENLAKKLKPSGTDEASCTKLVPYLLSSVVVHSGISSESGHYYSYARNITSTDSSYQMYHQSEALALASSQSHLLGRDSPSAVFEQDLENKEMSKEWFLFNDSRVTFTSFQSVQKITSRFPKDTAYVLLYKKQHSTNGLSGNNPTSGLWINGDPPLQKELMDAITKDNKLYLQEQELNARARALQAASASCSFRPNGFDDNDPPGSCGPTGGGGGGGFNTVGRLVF
Summary of the method: as §1

USP39 = biological target: T3, USP39 (UniProt Q53GS9)
T3 sequence (whole entry): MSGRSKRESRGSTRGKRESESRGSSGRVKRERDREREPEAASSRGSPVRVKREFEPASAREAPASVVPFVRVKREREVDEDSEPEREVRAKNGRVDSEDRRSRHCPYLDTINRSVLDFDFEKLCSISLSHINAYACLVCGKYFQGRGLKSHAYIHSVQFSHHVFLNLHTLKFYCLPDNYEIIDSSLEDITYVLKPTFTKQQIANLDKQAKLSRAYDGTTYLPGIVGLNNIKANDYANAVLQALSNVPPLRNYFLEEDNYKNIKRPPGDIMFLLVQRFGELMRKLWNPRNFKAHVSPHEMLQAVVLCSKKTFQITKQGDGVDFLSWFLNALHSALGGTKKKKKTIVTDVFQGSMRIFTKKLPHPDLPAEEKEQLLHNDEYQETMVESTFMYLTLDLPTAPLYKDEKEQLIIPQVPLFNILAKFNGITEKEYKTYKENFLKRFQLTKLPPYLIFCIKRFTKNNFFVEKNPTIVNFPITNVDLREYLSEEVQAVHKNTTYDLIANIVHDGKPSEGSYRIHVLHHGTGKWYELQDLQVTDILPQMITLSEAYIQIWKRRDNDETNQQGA
Summary of the method: as §1

USP4 = biological target: T4, USP4 (UniProt Q13107)
T4 sequence (whole entry): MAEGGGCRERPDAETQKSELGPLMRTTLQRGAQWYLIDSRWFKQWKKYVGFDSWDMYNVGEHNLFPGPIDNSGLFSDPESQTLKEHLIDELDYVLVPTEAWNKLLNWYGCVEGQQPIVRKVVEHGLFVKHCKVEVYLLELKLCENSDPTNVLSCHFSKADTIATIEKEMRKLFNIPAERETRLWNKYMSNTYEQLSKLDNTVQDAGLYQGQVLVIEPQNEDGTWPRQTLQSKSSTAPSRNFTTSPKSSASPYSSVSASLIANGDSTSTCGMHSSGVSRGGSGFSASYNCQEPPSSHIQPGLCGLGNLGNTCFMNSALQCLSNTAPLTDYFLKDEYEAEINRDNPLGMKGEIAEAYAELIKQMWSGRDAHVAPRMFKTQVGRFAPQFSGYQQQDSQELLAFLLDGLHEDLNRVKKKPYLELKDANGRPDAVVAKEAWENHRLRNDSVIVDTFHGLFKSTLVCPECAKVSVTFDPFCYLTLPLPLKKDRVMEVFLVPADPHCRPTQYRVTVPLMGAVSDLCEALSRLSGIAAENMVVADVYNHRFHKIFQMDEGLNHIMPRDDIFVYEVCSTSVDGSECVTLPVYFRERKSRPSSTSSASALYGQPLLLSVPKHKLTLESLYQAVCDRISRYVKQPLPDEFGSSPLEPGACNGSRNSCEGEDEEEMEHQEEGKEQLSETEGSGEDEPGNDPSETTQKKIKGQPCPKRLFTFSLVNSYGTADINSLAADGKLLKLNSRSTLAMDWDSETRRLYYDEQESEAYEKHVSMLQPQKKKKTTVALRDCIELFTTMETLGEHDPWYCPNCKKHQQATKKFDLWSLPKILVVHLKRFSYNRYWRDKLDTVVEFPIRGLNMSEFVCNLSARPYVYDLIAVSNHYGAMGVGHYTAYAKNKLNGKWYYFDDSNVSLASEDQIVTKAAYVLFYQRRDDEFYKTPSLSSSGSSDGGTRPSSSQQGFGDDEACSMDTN
Summary of the method: as §1

Measured: log2 ratio of Biotin-Ahx-Ub-VS probe labelling

Sequence of USP34 (Q70CQ2 whole entry, the tested form may be a part): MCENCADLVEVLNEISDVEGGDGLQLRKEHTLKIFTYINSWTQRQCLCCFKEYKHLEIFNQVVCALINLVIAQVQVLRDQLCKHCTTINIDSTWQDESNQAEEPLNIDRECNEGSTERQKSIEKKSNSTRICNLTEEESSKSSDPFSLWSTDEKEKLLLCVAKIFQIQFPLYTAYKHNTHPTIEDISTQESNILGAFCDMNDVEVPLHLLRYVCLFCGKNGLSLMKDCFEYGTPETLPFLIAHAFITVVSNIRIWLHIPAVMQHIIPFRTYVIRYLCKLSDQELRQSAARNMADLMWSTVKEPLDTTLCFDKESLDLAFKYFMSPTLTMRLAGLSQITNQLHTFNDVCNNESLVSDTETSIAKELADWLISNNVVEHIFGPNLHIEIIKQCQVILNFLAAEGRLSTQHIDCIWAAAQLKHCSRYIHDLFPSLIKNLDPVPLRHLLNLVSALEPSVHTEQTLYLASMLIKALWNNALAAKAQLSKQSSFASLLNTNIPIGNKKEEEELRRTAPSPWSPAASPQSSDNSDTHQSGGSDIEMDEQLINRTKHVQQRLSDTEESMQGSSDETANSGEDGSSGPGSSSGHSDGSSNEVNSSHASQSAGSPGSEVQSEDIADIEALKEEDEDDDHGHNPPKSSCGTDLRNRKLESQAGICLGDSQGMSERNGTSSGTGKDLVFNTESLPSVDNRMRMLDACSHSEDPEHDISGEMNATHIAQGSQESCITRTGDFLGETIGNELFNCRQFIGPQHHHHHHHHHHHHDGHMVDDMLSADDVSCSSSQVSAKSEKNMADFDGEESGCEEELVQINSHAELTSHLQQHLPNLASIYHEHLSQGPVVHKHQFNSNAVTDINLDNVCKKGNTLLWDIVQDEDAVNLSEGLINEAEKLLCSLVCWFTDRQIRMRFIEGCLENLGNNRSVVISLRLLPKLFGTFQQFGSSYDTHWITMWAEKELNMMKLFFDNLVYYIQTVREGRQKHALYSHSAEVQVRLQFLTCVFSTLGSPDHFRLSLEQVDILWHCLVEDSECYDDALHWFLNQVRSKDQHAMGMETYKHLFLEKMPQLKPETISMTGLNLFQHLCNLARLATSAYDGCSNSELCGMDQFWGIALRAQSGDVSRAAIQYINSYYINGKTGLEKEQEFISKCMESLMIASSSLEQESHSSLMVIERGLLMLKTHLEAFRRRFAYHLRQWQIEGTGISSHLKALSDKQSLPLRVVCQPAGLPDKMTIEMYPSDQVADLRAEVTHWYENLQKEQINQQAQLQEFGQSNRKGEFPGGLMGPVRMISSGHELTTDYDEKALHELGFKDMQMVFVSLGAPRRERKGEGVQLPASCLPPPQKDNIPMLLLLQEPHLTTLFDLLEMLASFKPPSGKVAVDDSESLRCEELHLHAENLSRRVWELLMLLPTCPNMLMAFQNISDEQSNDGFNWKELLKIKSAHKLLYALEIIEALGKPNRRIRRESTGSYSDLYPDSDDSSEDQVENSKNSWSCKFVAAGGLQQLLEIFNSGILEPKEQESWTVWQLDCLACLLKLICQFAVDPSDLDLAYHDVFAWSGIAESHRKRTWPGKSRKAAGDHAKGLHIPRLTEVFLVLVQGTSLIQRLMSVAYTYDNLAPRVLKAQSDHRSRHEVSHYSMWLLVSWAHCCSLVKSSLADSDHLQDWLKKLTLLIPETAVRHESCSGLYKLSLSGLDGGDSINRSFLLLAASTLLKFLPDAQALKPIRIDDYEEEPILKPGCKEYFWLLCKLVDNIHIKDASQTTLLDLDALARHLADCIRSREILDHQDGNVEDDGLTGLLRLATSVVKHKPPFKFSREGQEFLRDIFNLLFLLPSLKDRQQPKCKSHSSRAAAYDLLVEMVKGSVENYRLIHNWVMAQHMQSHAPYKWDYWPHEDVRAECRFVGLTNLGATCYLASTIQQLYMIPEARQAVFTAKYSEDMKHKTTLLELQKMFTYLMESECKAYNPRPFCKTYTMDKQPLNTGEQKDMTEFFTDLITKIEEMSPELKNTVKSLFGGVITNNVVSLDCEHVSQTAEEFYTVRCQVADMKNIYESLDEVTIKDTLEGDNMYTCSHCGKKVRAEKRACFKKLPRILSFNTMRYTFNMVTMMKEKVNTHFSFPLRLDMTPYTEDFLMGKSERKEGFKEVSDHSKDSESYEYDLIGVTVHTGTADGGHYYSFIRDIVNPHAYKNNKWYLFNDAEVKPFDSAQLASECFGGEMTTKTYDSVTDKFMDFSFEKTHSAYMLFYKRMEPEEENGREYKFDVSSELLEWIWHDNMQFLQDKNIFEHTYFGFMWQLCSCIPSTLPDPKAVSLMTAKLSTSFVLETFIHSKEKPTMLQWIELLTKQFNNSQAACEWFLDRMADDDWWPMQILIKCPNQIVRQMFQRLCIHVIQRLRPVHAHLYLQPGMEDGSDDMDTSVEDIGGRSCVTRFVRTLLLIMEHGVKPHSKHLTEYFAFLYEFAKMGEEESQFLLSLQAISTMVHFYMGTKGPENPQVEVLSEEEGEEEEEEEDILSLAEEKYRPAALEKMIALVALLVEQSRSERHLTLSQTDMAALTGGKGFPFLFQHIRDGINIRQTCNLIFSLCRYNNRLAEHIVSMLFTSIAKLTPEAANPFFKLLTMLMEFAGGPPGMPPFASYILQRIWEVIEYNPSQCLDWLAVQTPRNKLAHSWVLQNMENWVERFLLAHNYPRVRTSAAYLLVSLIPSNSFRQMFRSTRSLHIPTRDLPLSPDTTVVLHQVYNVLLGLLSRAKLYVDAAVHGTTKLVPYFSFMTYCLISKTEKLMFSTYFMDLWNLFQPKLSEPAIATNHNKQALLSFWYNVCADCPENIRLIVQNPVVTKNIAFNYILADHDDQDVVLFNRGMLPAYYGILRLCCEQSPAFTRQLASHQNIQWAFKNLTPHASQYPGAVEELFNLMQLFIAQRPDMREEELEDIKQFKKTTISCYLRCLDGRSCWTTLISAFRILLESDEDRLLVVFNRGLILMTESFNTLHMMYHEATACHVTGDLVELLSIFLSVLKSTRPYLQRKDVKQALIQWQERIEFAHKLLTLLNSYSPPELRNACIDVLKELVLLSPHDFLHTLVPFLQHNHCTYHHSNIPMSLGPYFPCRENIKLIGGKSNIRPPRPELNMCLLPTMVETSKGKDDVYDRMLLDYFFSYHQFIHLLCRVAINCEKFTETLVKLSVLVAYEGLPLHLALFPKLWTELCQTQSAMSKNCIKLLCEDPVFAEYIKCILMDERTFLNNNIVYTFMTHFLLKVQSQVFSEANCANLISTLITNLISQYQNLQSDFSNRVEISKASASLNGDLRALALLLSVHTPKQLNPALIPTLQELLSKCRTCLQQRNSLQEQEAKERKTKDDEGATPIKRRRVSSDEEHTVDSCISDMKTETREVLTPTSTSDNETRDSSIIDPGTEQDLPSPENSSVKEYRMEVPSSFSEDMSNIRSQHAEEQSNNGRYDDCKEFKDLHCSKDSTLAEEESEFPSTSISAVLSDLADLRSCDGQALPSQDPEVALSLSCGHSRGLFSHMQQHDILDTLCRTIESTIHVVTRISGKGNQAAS

CNC(=O)Cn1cc(NC(=O)CCl)cn1
inactive: USP34 -0.0314 | USP36 -0.0542 | USP38 -0.0407 | USP39 0.234 | USP4 -0.0895
